# The supplement of paper PMC10646978
# ± gives the standard deviation.
# Key:
# Settings in all cases: modulator concentration 10 µM
# [1] = system: RAW-Dual (murine macrophage reporter line); test: NF-kB reporter (SEAP) activity fold change vs agonist alone; higher = enhanced NF-kB activity
# Outline: (§1)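 Overnight stimulation with a PRR agonist followed pre-incubation for 1 hour at 37 °C with compound at 10 μM final. This was done in RAW-Dual murine macrophage reporter cells seeded at 50 000 per well in 384-well plates. NF-κB (SEAP, QUANTI-Blue absorbance at 620 nm) and IRF (Lucia luciferase, QUANTI-Luc luminescence) were read from the supernatant. Each reporter's fold change relative to the mean agonist-only control on the same plate was averaged over replicate plates.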
# [2] = system: RAW-Dual (murine macrophage reporter line); test: IRF reporter (Lucia luciferase) activity fold change vs agonist alone; higher = enhanced IRF activity
# Outline: as §1
# [3] = system: RAW-Dual (murine macrophage reporter line); test: viability score (confluency relative to resting cells, overnight) (fraction); higher = more viable, active = viable (0.7 or more)
# Outline: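 RAW-Dual macrophages in 384-well plates were treated overnight with compound at 10 μM final. IncuCyte imaging recorded confluency, and IncuCyte software built two confluency masks across every imaged well. The viability score expresses confluency relative to resting cells and was judged against a cutoff, which a compound met only if both masks exceeded 70% of resting cells.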
# [4] = agonist: CpG ODN 1826 0.5 ug/mL
Compound,"NF-kB reporter [1, 4]",NF-kB reporter ([1]; agonist: LPS 0.1 ug/mL),NF-kB reporter ([1]; agonist: MPLA […]),IRF reporter ([2]; agonist: 3'3'-cGAMP 10 ug/mL),IRF reporter ([2]; agonist: LPS 0.1 ug/mL),IRF reporter ([2]; agonist: MPLA […]),viability score [3]
CC(=O)c1c(C(C)=O)c(C)n(-c2ccccc2N)c1C,1.04 ± 0.081,0.992 ± 0.1,1.01 ± 0.1,0.983 ± 0.069,1.3 ± 0.21,1.43 ± 0.35,1.01 (active)
C[C@@H](Oc1cc(-c2cnn(C3CCNCC3)c2)cnc1N)c1c(Cl)ccc(F)c1Cl,0.149 ± 0.026,0.423 ± 0.2,1.47 ± 0.12,0.0546 ± 0.0028,0.165 ± 0.074,0.128 ± 0.02,0.0221 (inactive)
COc1ccc(S(=O)(=O)NC(C)C)c2ccccc12,0.904 ± 0.09,0.942 ± 0.084,1.06 ± 0.06,0.999 ± 0.074,1.01 ± 0.13,1.08 ± 0.39,0.951 (active)
Cc1ccc2oc(-c3cccc(NC(=O)C(C)C)c3C)nc2c1,0.792 ± 0.062,0.908 ± 0.068,0.972 ± 0.094,0.848 ± 0.04,1.16 ± 0.068,1.33 ± 0.13,1.01 (active)
COc1ccc(C(C)(C#N)CC#N)cc1 (centres undefined),1.11 ± 0.089,0.941 ± 0.1,1.04 ± 0.1,1.06 ± 0.035,1.29 ± 0.19,1.47 ± 0.31,1.03 (active)
O=C(Cc1ccc([N+](=O)[O-])cc1)NN=Cc1ccccn1,1.09 ± 0.18,1.07 ± 0.077,1.04 ± 0.04,0.89 ± 0.11,1.05 ± 0.12,1.08 ± 0.14,1 (active)
Cc1cc(Nc2cc(CN3CCOCC3)c3nc(C)c(Cc4ccc(Cl)cc4F)n3n2)[nH]n1,2.15 ± 0.29,1.46 ± 0.39,1.59 ± 0.13,0.291 ± 0.025,0.884 ± 0.16,2.72 ± 0.31,0.0653 (inactive)
O=C(Nc1ccc([N+](=O)[O-])cc1Cl)c1cccnc1,0.871 ± 0.26,0.96 ± 0.11,0.982 ± 0.16,0.958 ± 0.061,1.06 ± 0.23,1.33 ± 0.37,0.996 (active)
CCOC(=O)c1c(C)nn(C2CCCCC2)c1N,1.1 ± 0.1,1.02 ± 0.049,1.09 ± 0.099,0.954 ± 0.044,1.2 ± 0.075,1.37 ± 0.12,1.02 (active)
COC(=O)CCS(=O)(=O)c1ccc2ccccc2c1,0.886 ± 0.055,1.01 ± 0.1,1.05 ± 0.091,1.08 ± 0.059,1.31 ± 0.16,1.06 ± 0.095,0.995 (active)
CCCOc1cccc(C=C2N=C(c3ccc(Cl)c([N+](=O)[O-])c3)OC2=O)c1,0.993 ± 0.094,1.07 ± 0.072,0.912 ± 0.055,1.02 ± 0.041,1.55 ± 0.17,1.04 ± 0.15,1.01 (active)
OCC(CO)N[C@H]1C[C@](O)(CO)[C@@H](O)[C@H](O)[C@H]1O,0.913 ± 0.054,0.924 ± 0.074,0.916 ± 0.046,0.908 ± 0.058,1.04 ± 0.065,0.884 ± 0.07,1 (active)
CCOc1ccc2nc(S(N)(=O)=O)sc2c1,0.804 ± 0.2,1.02 ± 0.051,0.985 ± 0.067,0.855 ± 0.029,0.897 ± 0.11,0.953 ± 0.2,1.01 (active)
CS(=O)(=O)N1C2CCC1CC(NC(=O)NC1CCCC1)C2 (centres undefined),1.01 ± 0.11,1.03 ± 0.12,0.88 ± 0.059,0.98 ± 0.093,1.21 ± 0.14,1.2 ± 0.26,1.01 (active)
CCOc1ccc(C=c2sc3nc4ccccc4n3c2=O)cc1Cl,1.07 ± 0.064,1.02 ± 0.095,0.979 ± 0.031,1.01 ± 0.036,1.06 ± 0.051,0.974 ± 0.094,0.998 (active)
CC(=O)NC(CS)C(=O)O (centres undefined),0.957 ± 0.074,0.934 ± 0.068,0.96 ± 0.09,0.946 ± 0.035,1.08 ± 0.18,1.08 ± 0.18,1.03 (active)
CCCOCCOC(=O)C1=C(C)NC2=C(C(=O)CCC2)C1c1ccc(F)c(F)c1 (centres undefined),0.971 ± 0.081,1.07 ± 0.1,0.851 ± 0.07,1.09 ± 0.042,1.41 ± 0.1,1.2 ± 0.12,1.01 (active)
Cc1cc(=O)[nH]c(=S)[nH]1,1.04 ± 0.09,1.02 ± 0.11,1 ± 0.035,0.99 ± 0.073,0.969 ± 0.084,1.01 ± 0.08,1 (active)
CCCCCCOc1ccc(N2C(=O)CC(SC(=Nc3ccccc3)Nc3ccccc3)C2=O)cc1 (centres undefined),0.968 ± 0.08,1.07 ± 0.073,0.856 ± 0.05,0.937 ± 0.036,1.45 ± 0.092,1.23 ± 0.25,0.996 (active)
CCOC(=O)c1ccc(NC(=O)c2sc(NC(=O)c3cc(OC)c(OC)c(OC)c3)c(C(=O)OCC)c2C)cc1,1 ± 0.095,1.02 ± 0.079,0.895 ± 0.058,0.969 ± 0.025,1.53 ± 0.25,1.14 ± 0.12,1.01 (active)
CN1CCN(c2c(F)cc3c(=O)c(C(=O)O)cn4c3c2OCN4C)CC1,1.2 ± 0.34,1.09 ± 0.093,0.971 ± 0.099,0.958 ± 0.039,1.26 ± 0.15,1.25 ± 0.12,0.995 (active)
COc1ccc(Cc2nnc(C3CCN(S(C)(=O)=O)CC3)s2)cc1,0.978 ± 0.069,1.04 ± 0.085,0.93 ± 0.12,1.06 ± 0.093,1.25 ± 0.076,1.09 ± 0.13,0.994 (active)
CCOC(=O)C1=C(C)NC(=S)NC1c1ccccc1OCc1ccccc1 (centres undefined),0.862 ± 0.069,1.05 ± 0.063,0.965 ± 0.058,0.679 ± 0.09,1.25 ± 0.22,1.03 ± 0.087,1.01 (active)
CC(C)Sc1ccc(CC(=O)NC2CCN(c3cc4c(nn3)CCCC4)CC2)cc1,0.556 ± 0.041,1.19 ± 0.11,1.02 ± 0.076,0.847 ± 0.04,1.26 ± 0.27,1.51 ± 0.47,0.973 (active)
O=C(O)CCCCCN1C(=O)c2ccccc2C1=O,0.968 ± 0.089,0.988 ± 0.074,1.04 ± 0.099,1.03 ± 0.034,1.35 ± 0.19,1.5 ± 0.23,1.03 (active)
COc1cc(CNCc2ccc3ccccc3c2)cc(OC)c1,1.26 ± 0.12,0.986 ± 0.1,1.24 ± 0.1,1.19 ± 0.35,0.906 ± 0.043,2.05 ± 0.17,0.589 (inactive)
COc1ccc(-c2cc3nc(C)cc(NCCN4CCOCC4)n3n2)cc1OC,1.11 ± 0.086,0.962 ± 0.076,0.976 ± 0.026,1.06 ± 0.13,0.998 ± 0.12,1.05 ± 0.22,0.997 (active)
